Data on 40 molecules can be found in PubChem BioAssay (NCI).

Compounds without any hit were thinned out: in the full panel of roughly 83,000, 20% have a hit.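 Negative percent growth values reflect cell death: -40 means 40% of the cells present at the start died, and -100 means all died.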 Calls of active or inactive are those of the source.

The subject of this assay is SN12C renal. Nature of the assay: NCI-60 one-dose screen, 48 h (100 = growth as untreated, 0 = no growth, -100 = all killed). The conditions noted are these: 10 µM unless noted. As for the experimental part: Growth inhibition of the SN12C human tumor cell line is measured as a screen for anti-cancer activity. Cells are grown in 96 well plates and exposed to the test compound for 48 hours. Compounds are tested at a single concentration, which is 10^-5 M for most compounds. The reported endpoint is percent growth (GI% or GIPRCNT), where numbers from 0 - 100% represent growth inhibition, and numbers from -100% - 0 represent cell death. For example, a value of 40 represents 60% growth inhibition. A value of 0 means no net growth occurred over the course of the experiment. A value of -40 indicates 40% of cells at the beginning of the experiment died by the end of the experiment. A value of -100 means all cells are dead at the end of the experiment.
NCI-60 Human Tumor Cell Lines Screen was performed using the standard one-dose NCI protocol, which is described in more detail at https://dtp.cancer.gov/discovery_development/nci-60/default.htm.
Compounds with GIPRCNT values below 10 were considered active. Activity score was based on GIPRCNT using the following formula: […]
Score is 0 for GIPRCNT values of 100 or above, 50 for GIPRCNT values of 0, and 100 for GIPRCNT values of -100.
Consider `Cc1ccc(S(=O)(=O)CCCl)cc1`, for which the growth was 99% (inactive).
Then `O=C(O)c1ccc([N+](=O)[O-])cc1S(=O)(=O)O`, with 103% (inactive).
The value for `CC(=O)C1C(=O)C(=O)N(c2cccc([N+](=O)[O-])c2)C1=O` (stereo not given) was 101% (inactive); that for `CCN(CC)c1ccc2nc3ccc(N=Nc4ccc(N(C)C)cc4)cc3[n+](-c3ccccc3)c2c1` was -49.5% (active).
Then `CC(=O)c1cccc(O)c1`, with 107% (inactive); and `Clc1cccc(Cl)c1C1CSc2ccccc2N=C1c1ccccc1` (stereo not given), with 75.5% (inactive); and `NC(=O)NCCO`, with 101% (inactive).
Take `Cc1cc(CO)c(O)c(CO)c1`: the growth is 111% (inactive).
Then `C=CC(=O)OC1CCC(C(C)(C)CC)CC1` (stereo not given), with 103% (inactive); and `CC1(c2ccccc2)CO1` (stereo not given), with 107% (inactive).
On to `O=C(NCc1ccccc1)c1cccc([N+](=O)[O-])c1`, for which the growth was 104% (inactive).
The value for `O=C(c1ccccc1O)N1CCCC1` was 102% (inactive); that for `Cc1ccc2nc(-c3ccc(N=Cc4ccccc4O)cc3)sc2c1` was 90.4% (inactive).
Then `NC(=S)N/N=C/c1ccc(OC(=O)COc2ccccc2)cn1`, with 34.7% (inactive); and `C=C(C)COc1ccc(C(C)(C)C)cc1`, with 103% (inactive).
With `CN(C)c1ccc(O)c2c1CC1CC3C(N(C)C)C(=O)C(C(N)=O)=C(O)C3(O)C(=O)C1=C2O` (stereo not given), the growth is 35.6% (inactive).
Then `OCc1cccnc1`, with 99.2% (inactive); and `CC(C)Sc1ncnc2nc[nH]c12`, with 96.7% (inactive).
`CC(=O)C[n+]1ccc(C)cc1Sc1ccccc1C`: the growth was 64.8% (inactive).
Regarding `C=CC1=NC(C)(C)CC(C)O1` (stereo not given), the growth is 99.2% (inactive).
The value for `Cc1ccccc1NC(=O)Oc1ccc(Cl)cc1C(=O)c1ccccc1` was 88.2% (inactive); that for `CCCCn1cnc2c(=O)[nH]cnc21` was 105% (inactive); that for `Cc1ccc(NC(=S)N2CCOCC2)cc1C` was 99.4% (inactive).
With `O=Cc1ccc(O)c(O)c1`, the growth was 94.9% (inactive).
Then `COC1OC(COC(C)=O)C(OC(C)=O)C(OC(C)=O)C1OC(C)=O` (stereo not given), with 101% (inactive); and `Cn1c(=O)c2[nH]c(CC(=O)O)nc2n(C)c1=O`, with 104% (inactive); and `Cc1cc(C(=O)c2ccccc2)cc(C)c1O`, with 106% (inactive).
Then `CCN(Cc1ccc(Cl)c(Cl)c1)c1ccc2nc(N)nc(N)c2c1C`, with -75.6% (active); and `COc1cc(OC)c(NC(=O)C(Sc2nc(C)cc(C)c2C#N)c2ccccc2)cc1Cl` (stereo not given), with 98.5% (inactive); and `Cc1ccc[n+](CCC(N)=O)c1`, with 92% (inactive).
As to `O=C(Oc1ccccc1Cl)c1ccc(Cl)cc1Cl`, the growth was 98.3% (inactive).
As for `CC1CC(C)S(=O)(=O)C1` (stereo not given), the growth is 108% (inactive).
Then `CC(=O)Oc1c(Cl)cccc1-c1ccccc1`, with 96.6% (inactive).
As to `CC1CN(CCO)CC(C)O1` (stereo not given), the growth is 93.8% (inactive).
Then `CCCNS(=O)(=O)c1ccc(Cl)cc1`, with 103% (inactive); and `CS(=O)CC(=N\O)/C(CS(C)=O)=N\O` (stereo not given), with 97.6% (inactive); and `CC(C)N1CC(=O)N2CSCC2C1=O` (stereo not given), with 107% (inactive).
Consider `COc1ccc(Br)c2c1C(=O)CC2`, for which the growth is 91.8% (inactive).
Then `O=C(O)CSCC(=O)Nc1cc(C(F)(F)F)ccc1Cl`, with 102% (inactive); and `NS(=O)(=O)c1cc(=O)[nH]c(=O)[nH]1`, with 108% (inactive).
